Bioassay records as filed in PubChem.
D2 ag-1 – human D2 receptor agonism in beta-arrestin assay; P14416; DiscoveRx PathHunter D2 beta-arrestin, luminescence, 90 min; 100% = 57 uM dopamine signal; activation, % (test concentration not listed); 360,000 compounds, 0.084% hits; AID 624465; in the data active means activation above about 40%; inconclusive means between about 15% and that limit
Target sequence (P14416 whole entry, looked up): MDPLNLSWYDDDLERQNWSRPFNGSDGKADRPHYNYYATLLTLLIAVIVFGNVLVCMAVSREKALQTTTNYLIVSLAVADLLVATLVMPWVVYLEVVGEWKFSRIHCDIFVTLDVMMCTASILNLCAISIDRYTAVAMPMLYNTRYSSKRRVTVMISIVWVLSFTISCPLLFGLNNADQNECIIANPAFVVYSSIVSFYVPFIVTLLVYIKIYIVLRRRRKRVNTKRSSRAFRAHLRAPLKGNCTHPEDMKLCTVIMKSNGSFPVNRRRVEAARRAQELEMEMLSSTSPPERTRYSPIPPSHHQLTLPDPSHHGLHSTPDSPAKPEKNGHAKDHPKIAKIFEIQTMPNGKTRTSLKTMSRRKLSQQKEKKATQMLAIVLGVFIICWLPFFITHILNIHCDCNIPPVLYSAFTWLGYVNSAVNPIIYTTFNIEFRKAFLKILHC
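Agonist mode: compounds alone added to overnight-plated D2 PathHunter cells for 90 min at 37 C, with 57 uM final dopamine (EC100) defining full response. Beta-arrestin recruitment detected by chemiluminescent reagent, read after 1 h at ambient temperature.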
D2 ag-2 – D2 dopamine receptor (human) agonism. P14416. HEK293 T-REx D2 cells, calcium flux agonist mode. activation, % at 2 µM. 340,000 compounds, 0.53% hits. AID 485358;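 active means activation over 3 SD above normal in the single-dose calcium agonist read, cut at about 30% in these data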; further: 0% is about no effect
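In this primary screen, compounds producing a positive calcium signal within 180 s of addition to tetracycline-induced, force-coupled HEK293 Trex D2 cells are flagged; cells are dye-loaded with a no-wash calcium kit beforehand.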
D2 antag – antagonizes the human D2 dopamine receptor | P14416 | HEK293 TREx D2 cells, calcium flux, dopamine EC80 | inhibition, % at 10 µM | AID 485344 | 340,000 compounds, 2% hits; in the data active means inhibition above about 30%; inactive means below that, where a call was filed; further: 0% is about no effect
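Tetracycline-induced HEK293 T-REx cells expressing D2 force-coupled to calcium signalling were dye-loaded, exposed to compound for 180 s, then challenged with an EC80 of dopamine; calcium flux was followed kinetically for a further 180 s.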
D2 PAM-1 – human D2 receptor positive allosteric modulation. 360,000 compounds, 0.23% hits. potentiation, % (no concentration beside the values). DiscoveRx D2 beta-arrestin cells, luminescence, 90 min; 100% = 57 uM dopamine signal. P14416; in the data active means potentiation above about 50%; inconclusive means mostly about 30% to 49%
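PathHunter beta-arrestin assay in DiscoveRx D2 cells. Compounds were added with an EC20 of dopamine (50 nM final) for 90 min at 37 deg C. Luminescence was read 1 h after detection reagent, with 57 uM dopamine as the EC100 control.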
D2 PAM-2 – D2 dopamine receptor (human) potentiation | P14416 | HEK293 T-REx D2, calcium flux, EC20 dopamine potentiation | potentiation, % at 10 µM | 340,000 compounds, 0.34% hits | AID 485347;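 active means potentiation over 3 SD above the plate norm, cut at about 30% in these data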; further: 0% is about no effect
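Primary screen. Calcium kinetics in induced HEK293 T-REx D2 cells: compound pre-addition 180 s, EC20 dopamine, 180 s more.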
The depositor's hits bear a star; u = inconclusive; x = no result given; ! = not active in a repeat. The list is not random: actives were taken first. Their share in the collection is about 2.4%.

SMILES | D2 ag-1 | D2 ag-2 | D2 antag | D2 PAM-1 | D2 PAM-2
C=CCC1=C/C(=C\c2c(N)n3nc(CC(=O)N4CCCC4)sc3nc2=O)C=C(OC)C1=O | -5 | 40* | 2 | -2 | -5
COc1ccc(-c2oc3ncn4nc(-c5ccccc5O)nc4c3c2-c2ccc(OC)cc2)cc1 | x | -1 | x | x | -8
NC(=O)C1(N2CCCCC2)CCN(CC(=O)Nc2cc(Cl)ccc2Cl)CC1 | -1 | 0 | 43* | -11 | -25
O=C(NCCC1=CCCCC1)c1ccc2c(c1)N(Cc1ccc(F)cc1)C(=O)c1ccccc1S2(=O)=O | x | x | x | x | -4
O=C(NC1CC(=O)N(c2cccc(F)c2)C1)C1CCCC1 (stereo not given) | x | 1 | x | x | -3
CCCn1c(N)c(NCCN2CCOCC2)c(=O)n(CC(=O)NCc2ccccc2)c1=O | -3 | 1 | 33* | -1 | 3
CCN(CCNc1ccc(Cl)cc1[N+](=O)[O-])C(=O)c1cc([N+](=O)[O-])c(N(C)C)cc1OC | -5 | 0 | 34* | -21 | -8
CN1/C(=C\C(=O)C(F)F)C(C)(C)c2ccccc21 | 1 | 0 | 47* | -12 | -4
CC(NC(=O)COc1cccnc1[N+](=O)[O-])c1ccc(F)cc1 (stereo not given) | 2 | 0 | 0 | -1 | 34*
O=C(Cn1c(=O)n(-c2ccc(F)c(Cl)c2)c(=O)c2sc3ccccc3c21)NC1CCCC1 | x | 0 | x | x | 24
N#Cc1c[nH]n2c(NC3CCCC3)c(-c3cccc(Br)c3)nc12 | x | 0 | x | x | -3
Cc1c(NC(=O)c2cc3ccccc3o2)cccc1-c1nc2ccccc2o1 | x | -3 | x | x | 4
COc1ccccc1OCCC(=O)OCC(=O)Nc1ccc(Br)cc1F | -3 | 2 | 41* | -15 | -21
c1ccc(Cc2nnc3sc(-c4cccs4)nn23)cc1 | -2 | -1 | 73* | 1 | -10
COc1cc(NC(=O)CSC2=Nc3ccccc3N=C(c3ccc(F)cc3)C2)cc(OC)c1 | x | 0 | x | x | 7
COCCNC(=O)C(=O)Nc1c2c(nn1-c1ccccc1)CS(=O)(=O)C2 | x | -4 | x | x | -6
CC(=O)Nc1cc[n+](C(C)C(=O)c2ccc(Br)cc2)cc1 (stereo not given) | -4 | 0 | 54* | -25 | -23
O=C(NC1(C(F)(F)F)NC(=O)N(Cc2cccnc2)C1=O)c1ccc(F)cc1 (stereo not given) | 2 | -1 | 6 | -4 | 39*
COCCNC(=O)C1CCN(Cc2cc3ccccc3n2Cc2ccc(C)cc2)CC1 | x | 0 | x | x | 6
COc1cc(NC(=O)CCn2c(=O)oc3ccccc32)cc(OC)c1OC | 4 | 1 | -22 | -4 | 34*!
CCOC(=O)c1c(-c2ccccc2)oc2ccc(OCC(=O)O)cc12 | -7 | 0 | 33* | -13 | -10
COc1cc2c3nnc(-c4ccc(F)cc4)c-3cn(Cc3ccccc3)c2cc1OC | 50* | 0 | 29 | 7 | 1
Cc1ccc(CN2C(=O)C(O)(c3c[nH]c4ccccc34)c3cc(Cl)ccc32)cc1 (stereo not given) | x | 0 | x | x | -1
c1ccc(C2C3=C(CCCC3)Nc3ncnn32)cc1 (stereo not given) | 1 | 0 | 31* | -4 | -2
O=C(c1cccs1)N1CCN(c2ncccn2)CC1 | -2 | 0 | 15 | 2 | -10
SMILES | D2 ag-1 | D2 ag-2 | D2 antag | D2 PAM-1 | D2 PAM-2
Cc1sc2nc(CSCC(=O)N(C)CC(=O)Nc3ccc(F)cc3)[nH]c(=O)c2c1C | -2 | 3 | -9 | -10 | 7
O=C(O)CCCC(=O)Nc1nc(-c2ccccc2)cs1 | -3 | -1 | -4 | -2 | -9
CCOC(=O)c1c(C)[nH]c(C)c1S(=O)(=O)N1CCC(C(=O)Nc2cc(Cl)ccc2OC)CC1 | x | 0 | x | x | 13
Cn1cc(CC(=O)NCc2ccc(F)cc2)c2ccccc21 | -1 | 0 | -29 | -6 | 9
CC(=O)OCCn1c2nc(=O)[nH]c(=O)c-2nc2cc(C)c(C)cc21 | -2 | 112* | 29 | -3 | 9
Cc1ccc(N/C(N)=N/c2nc(C)cc(N3CCCCC3)n2)c(C)c1 | 6 | 8 | 35* | -18 | -19
CCN(CCC(=O)Nc1cc([N+](=O)[O-])ccc1OC)Cc1ccccc1 | -1 | 1 | 79* | -39 | -25
O=S1(=O)C=CC(Sc2nc3ccccc3[nH]2)C1 (stereo not given) | -4 | -2 | -3 | -2 | -2
COc1ccccc1N=Cc1nc(-c2ccccc2)oc1OC(C)=O | -1 | 0 | 50* | 5 | -9
O=C(O)c1nn2cc(CCO)cnc2c1Cl | 1 | 1 | -6 | -5 | 34*
Cc1ccc(S(=O)(=O)N2CCC(C(=O)NCCc3ccccn3)CC2)cc1 | -3 | 3 | 43* | -20 | -3
Nc1ccc(C(=O)N/N=C\C=C\c2cccc([N+](=O)[O-])c2)cc1 | -2 | 3 | 48* | -4 | -4
Cc1cc(C)c2sc(N(Cc3cccnc3)C(=O)CCOc3ccccc3)nc2c1 | x | 0 | x | x | x
CC(=O)c1cccc(NC(=O)c2ccc3ccccc3c2)c1 | 0 | 0 | 31* | 2 | -3
Cc1cc(C)cc(NC(=O)CSc2oc(-c3cccs3)nc2S(=O)(=O)c2ccccc2)c1 | x | 0 | x | x | 6
CCN1CCN(C(=O)c2cccc(OC3CCN(S(=O)(=O)N(C)C)CC3)c2)CC1 | -6 | 1 | 2 | -12 | 36*
Cc1ccc(C(C)C)c(OCCNCCc2ccccc2)c1 | -1 | -3 | 41* | -15 | -22
S=C(NC1CCCCC1)NC1CC2CCC(C1)N2Cc1ccccc1 (stereo not given) | -6 | 1 | 77* | -23 | -9
CC1CCCCN1Cc1c(C#N)c2ccccc2n1C (stereo not given) | -8 | 1 | 40* | -40 | -37
COc1ccc(NC(=O)CCS(=O)(=O)c2nc(-c3ccc4c(c3)OCO4)cc(C(F)(F)F)n2)cc1 | x | 1 | x | x | 6
CCNCCC(=O)N1c2ccccc2Sc2ccc(C(F)(F)F)cc21 | -7 | 9 | 73* | -17 | -24
Cn1c(CN2CCCC2)c(C#N)c2ccccc21 | -4 | -2 | 83* | -19 | -27
COc1ccccc1OCCNC(=O)c1ccco1 | -5 | 1 | 1 | -2 | -6
NC(=O)c1ccccc1N/C=C/C(=O)c1cccs1 | -7 | 0 | -12 | -4 | 31*
CCc1ccc(CNC(=O)C2CCN(C(=O)N3CC(CC)Oc4ccc(C)cc43)CC2)cc1 (stereo not given) | x | 0 | x | x | -6
COc1cccc(N2CCN(c3ncnc4c3cnn4-c3ccc(C)cc3C)CC2)c1 | 87* | 0 | 23 | 25 | -8
